Test results from PubChem BioAssay AID720526 (National Center for Advancing Translational Sciences (NCATS), 2013).
Inconclusive results are not listed. A number with no mark means an inactive call. Activity calls are given as the source filed them. Calls come from the whole dose curve; as a rule, active = well fitted activation curve with a large enough effect; inconclusive = small, poorly fitted or top-dose-only effect; inactive = no such curve, though single readings can be large or run the other way.

assay: qHTS Assay for NPC1 Promoter Activators: Hit Validation Using Renila Luciferase Read-Out for NPC1; conditions: Huh7 NPC1 promoter-luciferase reporter, luminescence, 24 h; series mostly up to 76.9 µM; activity change, positive = activation: at the top concentration; for activity change, positive = activation: % of control where 0% means no effect
Excerpt: Niemann Pick Type C (NPC) is a rare neurodegenerative lipidosis that is characterized by lipid storage in the endosomal/lysosomal system. Treatment modalities for this devastating disease are currently non-existent due to the severe obstacles associated with accessing the central nervous system with proteins or genes. The majority of mutations causing NPC disease are missense mutations that are distributed throughout the length of the NPC1 protein, with the most prevalent being the I1061T allele. Although NPC1 mutant proteins may be functional, they are typically trapped in the ER due to misfolding. […] We have developed and optimized a cell based renilla luciferase reporter assay in 1536 well format for the identification of up-regulators of the mutant Rab9 promoter. This assay presents data on the validation of hits from the primary screen, which used a firefly luciferase read-out. NIH Chemical Genomics Center [NCGC] NIH Molecular Libraries Probe Production centers Network [MLPCN] MLPCN Grant: MH089375 Assay Submitter (PI): Yiannis A. Ioannou
Huh7 cells stably expressing NPC promoter-luciferase will be seeded at 1,500 cells/well in 5 uL in 1,536-well white opaque plates with 23 nL/well of compound in DMSO solution. The assay plates will be incubated at 37 deg C for 24 hours, after which 3 uL/well BriteLite plus luciferase detection reagent mixture (Perkin Elmer) will be added. Luminescence signal will be measured in a ViewLux plate reader (Perkin Elmer) after a 10 minute incubation at the room temperature.
Potency is the fitted concentration of half-maximal effect.

Row | Compound | activity change, positive = activation [%] | Potency
1 | Fc1ccc(-c2nc3nc4ccccc4nc3n2Cc2ccco2)cc1 | -99.6 | –
2 | O=C(CSc1nnc(-c2ccc([N+](=O)[O-])cc2)o1)Nc1ccccn1 | -72.1 | –
3 | N#C/C(=N\Nc1ccc(Cl)cc1)C(=N)N1CCCCC1 | -69.1 | –
4 | COC(=O)c1ccccc1NC(=O)c1cc(-c2cccs2)on1 | 20.1 | –
5 | O=C(c1cccc(Oc2ccc([N+](=O)[O-])cc2)c1)N1CCOCC1 | -24.6 | –
6 | COc1cccc(CNC(=O)CN(c2cc(C)cc(C)c2)S(=O)(=O)c2c(C)noc2C)c1 | 7.09 | –
7 | COCCNC(=O)C1CCC(CNS(=O)(=O)c2ccc(F)cc2)CC1 (stereo not given) | 0.674 | –
8 | COc1ccc(-c2nnc(SCC(=O)/C(C#N)=C(\C)N)o2)cc1 | 2.86 | –
9 | CCC1CCCCN1CCCNC(=O)c1ccc2nc(N3CCCCC3)sc2c1 (stereo not given) | -32.3 | –
10 | Cc1nc2sc(C(=O)OC(C)C)c(N)c2c(C)c1C | 0.223 | –
11 | O=C(/C=C/c1ccco1)NCC1OCCc2ccccc21 (stereo not given) | 11.3 | –
12 | COc1ccc(-n2c(N)c(C(=O)NCc3ccco3)sc2=S)cc1 | 0.357 | –
13 | COc1ccc(NC(=O)CCCN2C(=O)C(c3ccccc3)Oc3cccnc32)cc1OC (stereo not given) | -18.8 | –
14 | CC1CCCN(S(=O)(=O)c2ccc(C(=O)Nc3nnc(-c4ccncc4)o3)cc2)C1 (stereo not given) | -61.4 | –
15 | COc1cccc(NC(=O)CN2C(=O)CSc3ccc(S(=O)(=O)N4CCC(C)CC4)cc32)c1 | -64 | –
16 | Cc1cccc(NC(=O)CSc2nc3ccccc3o2)c1 | -16.9 | –
17 | Cc1ccc2nc(NC(=O)CCn3cccc3)sc2c1 | 16.6 | –
18 | O=C(CN1C(=O)COc2ccc(Cl)cc21)NCC1CCCO1 (stereo not given) | 2.71 | –
19 | CC(C)(C)NC(=S)NNC(=O)c1ccc2ncccc2c1 | -37.5 | –
20 | COc1ccc(NC(=O)Nc2ccc(Cc3ccncc3)cc2)cc1OC | -56.6 | –

Row | Compound | activity change, positive = activation [%] | Potency
21 | CCOC(=O)CSc1nc2cc3c(cc2cc1C#N)OCO3 | 15.2 | –
22 | OCCC1CN(Cc2nc3ccccc3s2)CCN1C1CCCC1 (stereo not given) | -7.98 | –
23 | N#C/C(=C\c1ccc[nH]1)C(=O)Nc1ccccc1Cl | – | 23.2 µM (active)
24 | Cn1c(SCc2ccccc2)nnc1-c1cnccn1 | -19.9 | –
25 | CC(=O)[C@@H]1[C@@H](C(=O)c2ccc(C)cc2)[C@]2(C(=O)Nc3ccccc32)[C@H]2C=Cc3cc(F)ccc3N12 | 6.88 | –
26 | O=C(NC1CCCC1)C(c1ccc(F)cc1)N(C(=O)c1csnn1)c1ccccc1 (stereo not given) | 9.81 | –
27 | COc1ccc([N+](=O)[O-])cc1COc1ccc2c(-c3ccccc3)cc(=O)oc2c1 | – | 1.46 µM (active)
28 | O=C(CCCOc1ccc(Cl)cc1)N1CCCCC1 | -10.6 | –
29 | Nc1nc(SCCO)[nH]c(=O)c1NC(=O)c1ccco1 | 10 | –
30 | C=CCc1ccc(OCCOCCNCCOC)c(OC)c1 | -23.8 | –
31 | Nc1ccc(C(=O)Nc2ccccc2N)cc1 | – | 16.4 µM (active)
32 | COc1ccc(S(=O)(=O)NC(C(=O)NCCc2ccccn2)C(C)C)cc1 (stereo not given) | -2.89 | –
33 | Cc1nnc2n(c1=O)N=C(c1ccc(Cl)cc1)CS2 | 11.5 | –
34 | Cc1cccc(N2CCN(C(=S)c3ccccc3)CC2)c1 | 9 | –
35 | CCCNC(=O)C1CCN(S(=O)(=O)c2ccc3[nH]c(=O)ccc3c2)CC1 | 14.4 | –
36 | COC(=O)CSc1nc2cc3c(cc2cc1C#N)OCO3 | -11.1 | –
37 | CC1(C)CC(=O)c2c(O)c(-c3ccccc3)c(=O)n(-c3ccccc3)c2C1 | 18.9 | –
38 | Cc1ccc2nc(Nc3ccc(Cl)cc3)c3nncn3c2c1 | -31.7 | –
39 | CC(=O)Nc1ccc(NC(=O)COc2ncnc3ccccc23)cc1 | -0.508 | –
40 | CN(C)C(CNC(=O)CNC(=O)c1ccc2ccccc2c1)c1ccccc1 (stereo not given) | 11.3 | –
